Source: PubChem BioAssay (NCATS)
Results filed as inconclusive are left out. Activity calls are given as the source filed them. Unless noted, calls come from the whole dose curve; as a rule, active = well fitted curve in the direction sought with a large enough effect; inconclusive = small, poorly fitted or top-dose-only effect, or another doubt; inactive = no such curve, though single readings can be large; an effect the other way counts as inactive or inconclusive.

How the values were obtained:
[1] = qHTS to identify inhibitors of the type 1 interferon - major histocompatibility complex class I in skeletal muscle: primary screen against the NCATS Pharmaceutical Collection (AID 1347407);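 note: luminescence of HiBiT knocked into endogenous HLA-B as interferon-induced MHC class I level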; note: potency is the fitted concentration of half-maximal effect
Outline: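 HLA-B HiBiT myoblasts, dexamethasone-free growth medium + 4 ng/ml IFN-b; compounds pinned 1 h after seeding, […] from 46 uM; 24 h, 37 C, 5% CO2; lytic HiBiT detection, 10 min RT, luminescence.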

[2] = biological target: Protein phosphatase 1D (Homo sapiens) (UniProt O15297); assay: RapidFire Mass Spectrometry qHTS Assay for Modulators of WT P53-Induced Phosphatase 1 (WIP1) (AID 1347424); note: potency is the fitted concentration of half-maximal effect
Chain of Protein phosphatase 1D (Homo sapiens) (O15297 whole entry, looked up): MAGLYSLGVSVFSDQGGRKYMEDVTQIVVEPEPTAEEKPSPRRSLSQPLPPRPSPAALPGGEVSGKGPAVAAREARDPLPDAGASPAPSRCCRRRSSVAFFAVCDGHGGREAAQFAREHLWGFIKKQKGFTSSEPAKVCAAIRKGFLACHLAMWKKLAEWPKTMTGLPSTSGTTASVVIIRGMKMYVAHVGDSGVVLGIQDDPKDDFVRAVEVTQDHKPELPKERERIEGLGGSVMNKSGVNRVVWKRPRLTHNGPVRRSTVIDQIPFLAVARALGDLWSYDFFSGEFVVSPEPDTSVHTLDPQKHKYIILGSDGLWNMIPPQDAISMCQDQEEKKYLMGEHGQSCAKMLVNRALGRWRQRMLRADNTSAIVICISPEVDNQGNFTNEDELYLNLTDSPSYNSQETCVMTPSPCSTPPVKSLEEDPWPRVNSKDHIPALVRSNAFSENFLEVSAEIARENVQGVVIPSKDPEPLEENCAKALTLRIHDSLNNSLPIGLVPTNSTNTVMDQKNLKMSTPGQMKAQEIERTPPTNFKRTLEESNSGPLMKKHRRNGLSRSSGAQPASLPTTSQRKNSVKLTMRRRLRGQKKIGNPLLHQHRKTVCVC
Outline: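 RapidFire MS readout of dephosphorylated VEPPL-S-QETFS product, with 1 uM isotope-labelled peptide standard. Reaction: 10 nM WIP1, 2 uM phosphopeptide substrate, 5 min, room temperature, after 1 h compound preincubation; stopped with 0.5% formic acid.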

[3] = Primary qHTS for inhibitors of La Crosse Virus (LACV) - induced cell death in SH-SY5Y cells (AID 1508616);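 note: top concentration of the series differs between compounds; higher means more rescue of cells from virus-induced death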
Outline: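 Rescue of virus-induced death was read as ATPLite luminescence after 6 days at 37C, scaled between DMSO wells with LACV and without virus. Cells were SH-SY5Y, 6000/well, infected at 0.01 MOI after compound addition.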

[4] = biological target: Calcium and integrin-binding protein 1 (Homo sapiens) (UniProt Q99828); assay: Confirmatory qHTS for Identification of Calcium Integrin Binding Protein 1 (CIB1) Competitor (AID 1508617); note: nearly all actives have a fitted effect of over 65% in size; note: potency is the fitted concentration of half-maximal effect
Chain of Calcium and integrin-binding protein 1 (Homo sapiens) (Q99828 whole entry, looked up): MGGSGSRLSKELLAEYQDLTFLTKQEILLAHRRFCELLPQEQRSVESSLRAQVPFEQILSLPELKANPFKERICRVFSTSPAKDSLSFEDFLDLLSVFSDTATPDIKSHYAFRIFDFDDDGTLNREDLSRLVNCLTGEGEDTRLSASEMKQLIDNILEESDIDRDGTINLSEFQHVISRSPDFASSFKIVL
Outline: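 Compounds at up to 114 uM final met 1 uM GST-tagged CIB1 for 15 min at room temperature (HEPES pH 7.4, 5 mM CaCl2). FITC-labelled alphaIIb peptide, 100 nM, added; polarization read after 15 min more.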

[5] = biological target: Calcium and integrin-binding protein 1 (Homo sapiens) (UniProt Q99828); assay: Primary qHTS for Identification of Calcium Integrin Binding Protein 1 (CIB1) Competitor (AID 1508620); note: potency is the fitted concentration of half-maximal effect
Outline: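 Fluorescence polarization competition: GST-tagged CIB1 (1 uM final) preincubated with compound 15 min at room temperature, then FITC-labelled alphaIIb peptide (100 nM final) added. After 15 min at room temperature, polarization read at Ex 480/Em 540.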

[6] = A High-Content qHTS Against Drug Library for the Identification of Small Molecules that Inhibit DYT1 Early Onset Primary Dystonia-Associated Cell Pathology (AID 1645839; calls by dose curve; note: series mostly up to about 46 µM)
Outline: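 Cells were seeded and left for 24 h, then dosed with compound alongside tetracycline induction of mutant EGFP-TorsinA. They were incubated for 48 h, fixed in 4% paraformaldehyde, permeabilized and imaged for mislocalization (%pathology) and cell count.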

[7] = biological target: Cytochrome P450 2D6 (Homo sapiens) (UniProt P10635); assay: Cytochrome P450 family 2 subfamily D member 6 (CYP2D6) small molecule antagonists: luciferase biochemical (cell-free) qHTS assay (AID 1645840; active = well fitted curve in the direction sought with a large enough effect in the repeat runs; an effect the other way counts as inactive or inconclusive; note: nearly all actives have a fitted effect of over 55% in size; note: potency is the fitted concentration of half-maximal effect)
Chain of Cytochrome P450 2D6 (Homo sapiens) (P10635 whole entry, looked up): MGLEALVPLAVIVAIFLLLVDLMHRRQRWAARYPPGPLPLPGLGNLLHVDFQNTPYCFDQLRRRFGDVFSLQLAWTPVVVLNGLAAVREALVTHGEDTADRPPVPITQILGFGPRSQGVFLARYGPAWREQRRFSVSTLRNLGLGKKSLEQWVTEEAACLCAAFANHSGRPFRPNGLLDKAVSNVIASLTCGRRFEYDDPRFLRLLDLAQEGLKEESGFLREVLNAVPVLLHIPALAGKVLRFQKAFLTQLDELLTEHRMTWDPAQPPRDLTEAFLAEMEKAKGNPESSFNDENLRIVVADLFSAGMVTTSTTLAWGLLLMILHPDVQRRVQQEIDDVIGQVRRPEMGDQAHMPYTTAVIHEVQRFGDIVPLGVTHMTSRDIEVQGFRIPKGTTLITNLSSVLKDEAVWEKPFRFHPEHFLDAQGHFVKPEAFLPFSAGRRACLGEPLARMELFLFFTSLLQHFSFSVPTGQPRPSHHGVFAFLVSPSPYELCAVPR
Outline: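 P450-Glo CYP2D6 system: proluciferin substrate converted by enzyme to luciferin, read by luminescence proportional to activity. Enzyme-substrate mix with compound 10 min at room temperature, then NADPH regeneration 1 h before detection reagent.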

[8] = biological target: Protein phosphatase 1D (Homo sapiens) (UniProt O15297); assay: Rhodamine-PBP qHTS Assay for Modulators of WT P53-Induced Phosphatase 1 (WIP1) (AID 1347425)
Outline: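 The read-out is the change in Rhodamine-PBP fluorescence (f1 - f0, ex 525/em 598 nm) as Pi is released, read each minute for 11 min. Final reaction: 5 nM WIP1, 10 uM phosphopeptide VEPPL-pS-QETFS, 10 uM Rh-PBP, 50 mM Tris-HCl pH 7.5, 30 mM MgCl2. Compound was preincubated with enzyme for 1 hour at room temperature.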

[9] = Primary qHTS for small molecule stabilizers of the endoplasmic reticulum resident proteome: Secreted ER Calcium Modulated Protein (SERCaMP) assay (AID 1508630); note: potency is the fitted concentration of half-maximal effect
Outline: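 The SH-SY5Y reporter protocol was run at 3 concentrations up to 38.3 uM (primary) or 11 concentrations (follow-up): 16 h compound, 100 nM thapsigargin for 4 h, then extracellular luciferase luminescence.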

[10] = biological target: Cytochrome P450 2C9 (Homo sapiens) (UniProt P11712); assay: Cytochrome P450 family 2 subfamily C member 9 (CYP2C9) small molecule antagonists: luciferase biochemical (cell-free) qHTS assay (AID 1645842; active = well fitted curve in the direction sought with a large enough effect in the repeat runs; an effect the other way counts as inactive or inconclusive; note: nearly all actives have a fitted effect of over 55% in size; note: potency is the fitted concentration of half-maximal effect)
Chain of Cytochrome P450 2C9 (Homo sapiens) (P11712 whole entry, looked up): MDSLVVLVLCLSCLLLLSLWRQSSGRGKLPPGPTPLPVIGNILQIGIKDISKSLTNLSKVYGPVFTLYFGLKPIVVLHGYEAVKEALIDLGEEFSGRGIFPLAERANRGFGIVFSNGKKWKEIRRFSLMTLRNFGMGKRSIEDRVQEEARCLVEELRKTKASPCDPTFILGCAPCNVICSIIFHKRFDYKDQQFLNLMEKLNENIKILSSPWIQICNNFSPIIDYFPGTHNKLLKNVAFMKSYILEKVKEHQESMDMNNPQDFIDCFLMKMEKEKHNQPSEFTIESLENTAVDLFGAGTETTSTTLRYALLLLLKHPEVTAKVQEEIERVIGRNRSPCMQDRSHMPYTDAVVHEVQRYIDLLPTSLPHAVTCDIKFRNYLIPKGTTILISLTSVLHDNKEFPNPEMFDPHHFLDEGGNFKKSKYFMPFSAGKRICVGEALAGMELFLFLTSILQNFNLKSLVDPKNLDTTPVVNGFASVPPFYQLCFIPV
Outline: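 P450-Glo CYP2C9 system: proluciferin substrate with enzyme in mix containing 0.4% BSA, 10 min at room temperature, then NADPH regeneration solution added and incubated 1 h at 37C. Detection reagent stopped reaction; luminescence read after 20 min as RLU.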

[11] = Cell Viability qHTS for small molecule stabilizers of the endoplasmic reticulum resident proteome (AID 1508629); conditions: cell viability counter-screen, 100 nM thapsigargin for final 4 h;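 note: potency is the fitted concentration of half-maximal effect; compound exposure about 46 h in total before the viability read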
[12] = biological target: Cytochrome P450 3A4 (Homo sapiens) (UniProt P08684); assay: Cytochrome P450 family 3 subfamily A member 4 (CYP3A4) small molecule antagonists: luciferase qHTS assay (AID 1645841; active = well fitted curve in the direction sought with a large enough effect in the repeat runs; an effect the other way counts as inactive or inconclusive; note: nearly all actives have a fitted effect of over 45% in size)
Chain of Cytochrome P450 3A4 (Homo sapiens) (P08684 whole entry, looked up): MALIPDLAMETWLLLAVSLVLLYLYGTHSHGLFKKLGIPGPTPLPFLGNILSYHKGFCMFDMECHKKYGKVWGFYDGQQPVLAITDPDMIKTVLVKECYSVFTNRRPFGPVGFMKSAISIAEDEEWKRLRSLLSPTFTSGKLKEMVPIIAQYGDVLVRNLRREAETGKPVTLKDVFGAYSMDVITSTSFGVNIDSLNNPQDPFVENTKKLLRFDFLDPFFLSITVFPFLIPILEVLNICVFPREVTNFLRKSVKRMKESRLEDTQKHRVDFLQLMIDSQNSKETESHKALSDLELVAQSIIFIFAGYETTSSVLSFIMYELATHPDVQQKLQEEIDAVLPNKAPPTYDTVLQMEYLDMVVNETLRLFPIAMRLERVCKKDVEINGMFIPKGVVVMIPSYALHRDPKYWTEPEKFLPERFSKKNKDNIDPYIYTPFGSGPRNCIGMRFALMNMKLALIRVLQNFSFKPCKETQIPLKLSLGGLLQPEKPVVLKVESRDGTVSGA
Outline: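 P450-Glo CYP3A4 enzyme with proluciferin substrate preincubated 10 min with compound at room temperature, then NADPH regeneration 1 h. Luciferin detection reagent added for 20 min; luminescence recorded. Ketoconazole positive control.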

Measured: Potency

CCCC(=O)c1cc(O)c(O)cc1O
inactive: [1] | [3] | [6]
active: [2] 35.5 µM | [4] 35.5 µM | [5] 112 µM | [7] 31.7 µM

Cc1cccc(N(C)C(=S)Oc2ccc3c(c2)CCC3)c1
inactive: [1] | [2] | [8] | [5] | [9] | [6] | [7]

Oc1ccc(CCNCCCCCCNCCc2ccccc2)cc1O
inactive: [1] | [2] | [8] | [5]
active: [7] 24.5 µM

Cc1ncc([N+](=O)[O-])n1C
not listed: [4] | [8] | [11] | [12]
inactive: all other assays above

CCOc1ccc(NS(=O)(=O)c2ccc(N)cc2)nn1
not listed: [4] | [8] | [11] | [12]
inactive: all other assays above

Oc1ccccc1
inactive: [1] | [2] | [8] | [3] | [6] | [10]

CN1CCC(Nc2ncc3ncnc(Nc4ccc(F)c(Cl)c4)c3n2)CC1
inactive: [2] | [8] | [5] | [10]
active: [1] 18.7 µM | [7] 15.5 µM

CO[C@@H]1[C@@H](OC)[C@H](C)[C@@](O)(CC(=O)O)O[C@H]1[C@H](C)[C@H]1O[C@@]2(CC[C@@](C)([C@H]3CC[C@@](C)([C@@H]4O[C@@H]([C@H]5O[C@](C)(O)[C@H](C)C[C@@H]5C)C[C@@H]4OC4C[C@H](OC)[C@@H](OC)[C@H](C)O4)O3)O2)C[C@H](O)[C@H]1C (stereo not given in full)
inactive: [1] | [2] | [8] | [5] | [9] | [7] | [10]

CCOC(=O)Cn1cccc1-c1nc(-c2ccc(OC)cc2)c(-c2ccc(OC)cc2)s1
inactive: [1] | [2] | [8] | [5] | [9] | [7]

CN1CCC(N(Cc2cccs2)c2ccccc2)CC1
active: [7] 0.49 µM
inactive: [1] | [2] | [8] | [4]

COc1ccc(-n2nc(CCC(=O)N(C)O)cc2-c2ccc(Cl)cc2)cc1
inactive: [1] | [2] | [8] | [5]
active: [7] 4.9 µM | [10] 2.75 µM

Cc1c(N)cccc1C(F)(F)F
not listed: [4] | [8] | [11] | [12]
inactive: all other assays above

CC(C)(C)C(O)/C=C/c1ccc2c(c1)OCO2 (stereo not given)
active: [7] 11 µM | [10] 3.09 µM
inactive: [1] | [2] | [8] | [3] | [6]

CC(=O)N(c1onc(C)c1C)S(=O)(=O)c1ccc(N)cc1
inactive: [1] | [2] | [8] | [3] | [6] | [7] | [10]

CCCOc1ccc2c(c1)CC[C@@H]1[C@@H]2CC[C@]2(C)C(OC)CC[C@@H]12 (stereo not given in full)
inactive: [1] | [2] | [8] | [5] | [6]
active: [7] 15.5 µM

CCCCN(CCCC)C(C(N)=O)c1ccc(OC)cc1 (stereo not given)
active: [7] 0.776 µM
not listed: [4] | [8] | [11] | [12]
inactive: all other assays above

CN1CCCN(C(c2ccccc2)c2ccc(Cl)cc2)CC1 (stereo not given)
active: [11] 25.1 µM | [7] 0.0776 µM
inactive: [1] | [2] | [8] | [5]

NS(=O)(=O)c1cc2c(cc1Cl)CN(C1CCCCC1)C2=O
inactive: [1] | [2] | [8] | [3] | [6] | [7] | [10]

O=[N+]([O-])c1ccc(O)c2ncccc12
inactive: [1] | [2] | [4] | [7] | [10]
active: [11] 7.94 µM | [9] 1 µM

CCS(=O)(=O)c1ccc(OC)c(C(=O)OC)c1
not listed: [2] | [4] | [11] | [12]
inactive: all other assays above

COC(=O)c1cc(Cl)ccc1OC
inactive: [1] | [2] | [3] | [5] | [6] | [7] | [10]

CC(C)(C)c1cc(C=O)cc(C(C)(C)C)c1O
inactive: [1] | [2] | [3] | [5] | [7]

O=C(O)c1ccc(OCCN2CCCCC2)cc1
inactive: [1] | [2] | [3] | [5] | [7] | [10]

CC(C)(C)C1CCC(CC2=C(O)c3ccccc3C(=O)C2=O)CC1 (stereo not given)
active: [10] 3.89 µM
inactive: [1] | [2] | [5] | [6] | [7]

CC(C)C(=O)OCc1cccc(OC(=O)[C@@H]2N3C(=O)[C@@H](NC(=O)Cc4ccccc4)[C@H]3SC2(C)C)c1
active: [10] 24.5 µM
not listed: [2] | [4] | [11] | [12]
inactive: all other assays above

CC(=O)N(CC(=O)N(C)C)c1ccccc1
not listed: [2] | [4] | [9] | [11]
inactive: all other assays above
